target: Cytochrome P450 3A4 (Homo sapiens) (UniProt P08684); assay: qHTS Assay for Activators of Cytochrome P450 3A4 (AID 885); conditions: recombinant CYP3A4, Luciferin-PPXE luminescence, 60 min; series mostly up to 57.1 µM; further: nearly all actives have a fitted effect of over 65% in size
Procedure, shortened: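 Steps: enzyme/substrate mix dispensed; compound added, 10 min RT; NADPH regeneration solution added, 60 min RT; luciferin detection buffer stops reaction; 20 min later luminescence measured.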

Cytochrome P450 3A4 (Homo sapiens), sequence (P08684 whole entry, looked up): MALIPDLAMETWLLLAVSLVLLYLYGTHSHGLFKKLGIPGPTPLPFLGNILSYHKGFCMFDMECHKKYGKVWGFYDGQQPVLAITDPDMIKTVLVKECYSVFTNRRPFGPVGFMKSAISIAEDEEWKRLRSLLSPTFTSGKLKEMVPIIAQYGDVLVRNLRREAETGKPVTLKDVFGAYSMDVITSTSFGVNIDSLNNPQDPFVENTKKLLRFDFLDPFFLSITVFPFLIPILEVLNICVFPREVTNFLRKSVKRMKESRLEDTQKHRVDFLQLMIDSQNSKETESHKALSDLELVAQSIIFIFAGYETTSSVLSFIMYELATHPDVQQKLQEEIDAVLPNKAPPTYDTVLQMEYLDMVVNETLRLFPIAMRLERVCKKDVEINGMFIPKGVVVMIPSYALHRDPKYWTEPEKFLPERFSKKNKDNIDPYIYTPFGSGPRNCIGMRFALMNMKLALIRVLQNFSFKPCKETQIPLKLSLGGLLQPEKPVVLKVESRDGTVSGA

Activity change, positive = activation, inactive:
COC(=O)C/C=C/C(C)C(OCc1cccc(Br)c1)C(C)C(OC)C1CCCCC1 (stereo not drawn) -58% [at 11.4 µM], COC(=O)NC(c1cccs1)C(C(C)=O)C(=O)OC (stereo not drawn) -34.2% [at 11.4 µM], CC[C@@H](c1ccccc1)n1c(=O)n2n(c1=O)[C@H]1[C@H](O)[C@H]3O[C@@H]3/C(=N/OC/C=C(\C)CCC=C(C)C)[C@@H]1CC2 -40.3% [at 11.4 µM], CC1CCC2C(=O)N3C(CCC(C)[C@@H]3c3ccc(Br)cc3)C(=O)N2C1c1ccc(Br)cc1 (stereo partly drawn) -48.7% [at 11.4 µM], C=CC[C@@H]1C=C[C@@H](O/N=C\c2ccc(C(=O)N3[C@H](c4ccc(C)cc4)[C@@H](C)CC[C@H]3C(=O)OC)cc2)[C@@H](CO)O1 -42.6% [at 11.4 µM], C=C/C1=C/Cc2ccccc2C(C[N+](=O)[O-])C(C(=O)OC)(C(=O)OC)C1 (stereo not drawn) -46.3% [at 11.4 µM], CCCNC(=O)OC[C@@H]1O[C@H](CCO/N=C\c2ccc(C(=O)N3[C@H](c4ccc(C)cc4)[C@@H](C)CC[C@H]3C(=O)OC)cc2)C=C[C@@H]1Oc1ccc(OC)cc1 -51.6% [at 11.4 µM], CO[C@H]1COC(=O)C/C=C\[C@H](C)[C@@H](OC)COC(=O)[C@H](C)COC(=O)C/C=C\[C@@H]1C -33.7% [at 11.4 µM]
